# Compound activity from PubChem BioAssay.
# In the library only some 1.2% were active in any assay of this set; here they are far more common.
# RGS7-Gao: RGS7-Galphao binding modulators, primary screen, biochemical, multiplexed bead flow cytometry | Guanine nucleotide-binding protein G(o) subunit alpha (Homo sapiens), P09471 | actives lie on both sides | binding response (% of control), % at 10 µM | 220,000 compounds, 0.35% hits; in the data active means binding response below about 49% or above about 150%; inconclusive means no clear call, values can overlap the other calls; inactive means in between;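 further: fluorescent Galphao held in activated GDP-AlF4 state binding bead-coupled RGS7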
# Target sequence (P09471 whole entry, looked up): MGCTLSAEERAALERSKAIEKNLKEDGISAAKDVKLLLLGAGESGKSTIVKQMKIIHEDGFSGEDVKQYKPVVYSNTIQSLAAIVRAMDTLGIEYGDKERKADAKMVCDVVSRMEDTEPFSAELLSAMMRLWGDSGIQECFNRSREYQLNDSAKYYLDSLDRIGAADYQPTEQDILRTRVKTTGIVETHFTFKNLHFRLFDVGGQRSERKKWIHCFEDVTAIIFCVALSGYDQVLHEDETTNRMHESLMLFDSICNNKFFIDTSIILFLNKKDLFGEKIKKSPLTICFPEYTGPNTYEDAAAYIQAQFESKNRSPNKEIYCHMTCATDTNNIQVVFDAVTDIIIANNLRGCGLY
# RGS8-Gao: RGS8-Galphao binding modulators, primary screen, biochemical, multiplexed bead flow cytometry. Guanine nucleotide-binding protein G(o) subunit alpha (Homo sapiens), P09471. actives lie on both sides. response (percent of control binding), % at 10 µM. 220,000 compounds, 0.34% hits. AID 1423, 2008; in the data active means response below about 60% or above about 140%; inactive means in between;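 further: Galphao activated as the GDP aluminium fluoride complex binding bead-coupled RGS8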
# GSH fluor: compound fluorescence on glutathione beads, profiling panel, artefact control, biophysical, 488/530 nm, flow cytometry; GSH beads flow cytometry, compound fluorescence 488/530 nm; stronger effect = higher value; fluorescence (KMESF) at 10 µM; 190,000 compounds, 0.25% hits; AID 1776, 2009; in the data active means fluorescence above about 89;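 further: glutathione beads carrying GST-tagged Bcl family fusion proteins plus one bare bead set; values are compound well signal with DMSO vehicle wells as background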
# Avidin bead fluor: green autofluorescence of compounds with avidin beads – biophysical, 488/530 nm, flow cytometry, artefact control, profiling panel; AID 1775, 2009; 220,000 compounds, 0.38% hits; compound fluorescence 488/530 nm; stronger effect = higher value; fluorescence (KMESF) at 10 µM; in the data active means fluorescence above about 47
# RGS4-Gao reg: modulators of RGS4 binding to Galphao, primary screen, biochemical, multiplexed bead flow cytometry; Guanine nucleotide-binding protein G(o) subunit alpha (Homo sapiens), P09471; actives lie on both sides; binding response (% of control), % at 10 µM; 220,000 compounds, 0.33% hits; AID 1415, 2008; in the data active means binding response below about 49% or above about 150%; inactive means in between;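 further: fluorescent Galphao activated with aluminum fluoride binding bead-coupled RGS4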
# RGS16-Gao: modulators of RGS16 binding to Galphao, primary screen, biochemical, human proteins, multiplexed bead flow cytometry; Regulator of G-protein signaling 16 (Homo sapiens) + Guanine nucleotide-binding protein …; bead-based flow cytometry RGS16-Galphao binding, fluorescence; actives lie on both sides; binding response (% of control), % at 10 µM; 220,000 compounds, 0.38% hits; AID 1441, 2008;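 further: Galphao activated by GDP with aluminum fluoride before binding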
# RGS-Gao: modulators of RGS–Galpha-o binding, primary screen, biochemical, multiplexed beads, flow cytometry, RGS4/7/8/16/19; multiplexed bead flow cytometry; RGS4–Galpha-o binding response, % at 10 µM; 1,600 compounds, 99% hits; shares compounds with RGS16-Gao;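 further: fluorescently labeled Galpha-o bound to GDP with aluminium fluoride binding biotinylated RGS beads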
# Avidin counter: disruption of biotin probe capture by avidin, counter-screen for RGS protein interaction modulators, biochemical, flow cytometry, bead-based | shares compounds with RGS16-Gao | streptavidin beads, fluorescein-biotin binding | inhibition, % at 10 µM | 1,700 tested, under 10 active;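 active means inhibition above 50%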;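 further: median green fluorescence of gated singlet beads compared with DMSO control wells; 0% = DMSO wells and 100% = complete loss of bead fluorescence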
# RGS8-Gao confirm: RGS8-Galphao binding modulators, confirmation, biochemical, multiplexed bead flow cytometry, single concentration; shares compounds with RGS16-Gao; bead-based flow cytometry RGS8-Galphao binding, fluorescence; actives lie on both sides; binding response (% of control), % at 10 µM; 1,700 compounds, 3% hits; in the data active means binding response below about 72% or above about 130%; inactive means in between;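 further: Galphao activated as GDP AlF4 complex before binding bead RGS8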
# RGS7-Gao single: RGS7-Galphao binding modulators, confirmation, biochemical, multiplexed bead flow cytometry, single concentration; shares compounds with RGS16-Gao; bead-based flow cytometry RGS7-Galphao binding; actives lie on both sides; response (percent of control binding), % at 10 µM; 1,700 compounds, 7.8% hits; in the data active means response below about 75% or above about 130%; inactive means in between;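 further: fluorescent Galphao activated with GDP and aluminum fluoride binding bead-coupled RGS7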
# RGS16-Gao conf: modulators of RGS16-Galphao protein binding, confirmation, biochemical, single concentration, multiplexed bead flow cytometry | shares compounds with RGS16-Gao | bead-based flow cytometry; actives lie on both sides | response (% of control binding), % at 10 µM | 1,700 compounds, 4% hits | AID 1838, 2009; in the data active means response below about 74% or above about 130%; inactive means in between;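 further: Galphao activated as the GDP aluminium fluoride complex binding bead-coupled RGS16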
# RGS4-Gao single: modulators of RGS4-Galphao protein binding, confirmation, biochemical, single concentration, multiplexed bead flow cytometry. shares compounds with RGS16-Gao. actives lie on both sides. binding response (% of control), % at 10 µM. 1,700 compounds, 4% hits; in the data active means binding response below about 74% or above about 130%; inactive means in between
# RGS19-Gao conf: regulators of RGS19-Galphao binding, confirmation, biochemical, single point, multiplexed bead flow cytometry; shares compounds with RGS16-Gao; bead-based flow cytometry RGS19-Galphao binding; actives lie on both sides; response (percent of control binding), % at 10 µM; 1,700 compounds, 5% hits; AID 1841, 2009; in the data active means response below about 50% or above about 160%; inactive means in between;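 further: 100% = no compound control and 0% = blank background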
# Target sequence (P09471 whole entry, looked up): as above
# Target sequence (P49795 whole entry, looked up): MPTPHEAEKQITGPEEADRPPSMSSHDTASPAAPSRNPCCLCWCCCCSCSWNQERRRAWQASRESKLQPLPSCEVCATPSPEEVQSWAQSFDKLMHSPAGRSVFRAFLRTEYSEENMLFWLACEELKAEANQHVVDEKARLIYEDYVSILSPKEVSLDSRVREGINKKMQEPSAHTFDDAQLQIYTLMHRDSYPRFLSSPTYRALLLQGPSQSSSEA
# * hit, by the source's call; ? = inconclusive; . = not tested or not shown; + = active, no number; [ ] = dose if it differs, or a comment. Unless noted, how the calls were made is not given here.
SMILES,RGS7-Gao,RGS8-Gao,GSH fluor,Avidin bead fluor,RGS4-Gao reg,RGS16-Gao,Avidin counter,RGS8-Gao confirm,RGS7-Gao single,RGS16-Gao conf,RGS4-Gao single,RGS19-Gao conf,others
O=C(NCCCN1CCOCC1)c1ccc2c(c1)N(Cc1ccccc1)CCS2,?,99.8,.,5,102.0,97.7,.,.,.,.,.,.,
O=c1ccnc(Nc2ccc3c(c2)OCCO3)[nH]1,103.2,101.8,15,7,100.1,100.4,.,.,.,.,.,.,
Cn1c(=O)[nH]c(NC2CCCCC2)c(N=O)c1=O,101.3,111.5,15,5,104.7,126.7,.,.,.,.,.,.,
COC(=O)CNC(c1ccccc1)c1cc(Br)ccc1NC(C)=O (centres undefined),78.9,73.1,18,6,93.9,102.3,0.9,101.8,102.5,98.3,102.6,105.6,
CC(=O)Nc1ccc(NC(=O)c2ccco2)cc1,84.7,69.0,15,8,83.5,-100.5*,-1.3,102.4,96.8,101.7,101.2,93.8,RGS-Gao=83.5*
CN(C)S(=O)(=O)c1cc(NC(=O)COC(=O)Cc2ccc(Br)cc2)ccc1Cl,82.6,56.5*,9,2,77.8,12.4*,-1.5,98.6,97.8,98.5,99.8,103.7,RGS-Gao=77.8*
COC(=O)Nc1nnc(/C=C/c2ccc(OC)cc2)s1,96.1,90.2,19,8,97.7,49.1,.,.,.,.,.,.,
O=C(Nc1ccccn1)c1onc2c1CCCC2,103.2,96.4,11,4,98.3,84.3,.,.,.,.,.,.,
CCOC(=O)N1CCN(C(=O)C2CCN(C(=O)c3cc(OC)cc(OC)c3)CC2)CC1,129.6,134.0,9,6,123.2,205.1*[activator],0.6,101.0,99.9,101.0,100.3,112.0,RGS-Gao=123.2*
CN1C(=CC=C2C=C(I)C(=O)C(I)=C2)C(C)(C)c2ccccc21,?,96.7,.,20,102.3,97.8,.,.,.,.,.,.,
C=CCON/C(CCC)=C1\C(=O)C(C(=O)OC)C(C)(C)CC1=NC (centres undefined),97.8,98.6,25,9,94.5,98.3,.,.,.,.,.,.,
COc1ccccc1-n1c(-c2ccccc2)n[nH]c1=S,158.6*[activator],104.5,18,31,105.8,110.0,3.8,98.8,176.4*[activator],136.6*[activator],132.7*[activator],156.5*[activator],RGS-Gao=105.8*
O=C(Nc1ccc([N+](=O)[O-])cc1)Nc1ccc(N2CCOCC2)c2nonc12,93.8,97.4,10,15,96.1,94.3,.,.,.,.,.,.,
CN(C(=S)Nc1ccc(Oc2ccccc2)cc1)C1CCCCC1,84.6,72.2,6,6,87.3,14.3*,-0.5,99.6,98.3,100.4,100.6,99.1,RGS-Gao=87.3*
O=C(CSc1nnnn1-c1ccccc1)Nc1ncc2c(n1)CC(c1ccco1)CC2=O (centres undefined),39.4*,57.4*,17,14,35.1*,38.6,3.2,101.2,87.9,97.8,94.5,89.5,
COc1cc(/C=N/NC(=O)Cn2ccc(C(F)(F)F)n2)cc(OC)c1OC,23.3*,20.0*,14,2,31.1*,14.2*,0.4,104.3,98.0,104.8,99.8,94.0,
S=C(NCCc1ccccn1)Nc1ccc(Cl)cc1Cl,102.7,100.3,10,12,99.6,95.1,.,.,.,.,.,.,
Cc1c(C(=O)OC(C)C)[nH]c2c1C(=O)CC(C)(C)C2,100.3,100.2,13,33,101.8,99.0,.,.,.,.,.,.,
C[C@@H](C(=O)N[C@@H](Cc1c[nH]c2ccccc12)C(=O)O)n1nnc2ccccc2c1=O,?,104.8,.,11,103.0,107.4,.,.,.,.,.,.,
Cc1cc(C(=O)Oc2cccnc2)ccc1[N+](=O)[O-],104.5,75.9,8,1,90.8,24.8*,-0.6,103.5,107.2,103.7,102.5,100.2,RGS-Gao=90.8*
CCOc1ccc(CCNC(=O)C2CCCN2C(=O)OCc2ccccc2)cc1OCC (centres undefined),99.0,98.1,20,8,98.9,98.3,.,.,.,.,.,.,
Cc1cc(C)c(S(=O)(=O)NCC2CCC(C(=O)NCc3ccccn3)CC2)c(C)c1 (centres undefined),100.5,97.4,15,8,105.0,99.1,.,.,.,.,.,.,
O=C(CCNC(=O)c1ccccc1Cl)Nc1cc(S(=O)(=O)N2CCOCC2)ccc1N1CCCC1,?,102.9,.,8,97.5,100.5,.,.,.,.,.,.,
COc1cccc(CNC(=O)CCC2CCCN(c3cc(C)nc(N)n3)C2)c1 (centres undefined),94.4,98.7,14,11,101.4,98.4,.,.,.,.,.,.,
CCC(C)(NC=O)C(=O)Nc1c(C)cccc1C (centres undefined),?,94.5,.,6,91.0,87.0,.,.,.,.,.,.,
CN(C(=S)NC(=O)Cc1ccccc1)c1ccccc1,100.7,102.4,13,21,102.9,101.3,.,.,.,.,.,.,
CCN1CCN(C(=S)c2ccc(OCC(=O)NCc3ccccc3)cc2)CC1,154.3*[activator],90.3,9,8,100.8,82.7,0.2,96.8,112.1,96.9,100.5,100.6,RGS-Gao=100.8*
